For the first assay, the target named is PRRX1 (Homo sapiens, UniProt P54821 80-166). Description: PBM; 200 nM protein, PBS. As to conditions: dsDNA, one strand shown.
Chain of PRRX1 (P54821 80-166): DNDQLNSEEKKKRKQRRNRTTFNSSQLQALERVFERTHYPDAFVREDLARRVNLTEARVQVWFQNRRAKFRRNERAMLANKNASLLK
Take GGCTATAA: the binding signal is 11.4 upbm affinity estimate (log intensity, higher = more binding, comparable within an allelic series).
The same measure, in the same setting: the result for ACAATTCT reads 10.5 upbm affinity estimate (log intensity, higher = more binding, comparable within an allelic series).
For the sequence ATTGAATG, the binding signal was 11.6 upbm affinity estimate (log intensity, higher = more binding, comparable within an allelic series).
Still for that read-out and setting: with AAAAGAAT the figure was 11 upbm affinity estimate (log intensity, higher = more binding, comparable within an allelic series); with TGATGAAA, 11.1 upbm affinity estimate (log intensity, higher = more binding, comparable within an allelic series); with AAATACGA, 11 upbm affinity estimate (log intensity, higher = more binding, comparable within an allelic series).
Still for that read-out and setting: with TACATCAA the figure was 11.1 upbm affinity estimate (log intensity, higher = more binding, comparable within an allelic series).
As for AATATCAA, the binding signal was 11.7 upbm affinity estimate (log intensity, higher = more binding, comparable within an allelic series).
As for ATACCTAA, the binding signal is 11.2 upbm affinity estimate (log intensity, higher = more binding, comparable within an allelic series).
The same measure, in the same setting: the result for AAATATTC reads 11.3 upbm affinity estimate (log intensity, higher = more binding, comparable within an allelic series); that for AATGTAAC, 11.3 upbm affinity estimate (log intensity, higher = more binding, comparable within an allelic series).
Still for that read-out and setting: the result for AATCAGCA reads 12 upbm affinity estimate (log intensity, higher = more binding, comparable within an allelic series).

In a further assay the target is HOXB6 (Homo sapiens, UniProt P17509 132-218). Nature of the assay: PBM; 200 nM protein, PBS. Particulars: dsDNA, one strand shown.
Chain of HOXB6 (P17509 132-218): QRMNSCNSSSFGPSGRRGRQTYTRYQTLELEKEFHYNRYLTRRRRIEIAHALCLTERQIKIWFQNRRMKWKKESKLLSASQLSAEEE
In the case of GCATAGTA, the binding signal was 9.78 upbm affinity estimate (log intensity, higher = more binding, comparable within an allelic series).
On the same count and under the same terms, the result for ATTAGCGC reads 10.6 upbm affinity estimate (log intensity, higher = more binding, comparable within an allelic series); that for ATTTTTTA, 10.4 upbm affinity estimate (log intensity, higher = more binding, comparable within an allelic series).
Same read-out and setting: the result for GGTTAATA reads 10.9 upbm affinity estimate (log intensity, higher = more binding, comparable within an allelic series); that for TGTAAACA, 10 upbm affinity estimate (log intensity, higher = more binding, comparable within an allelic series).
Still for that read-out and setting: with AAGATTTA the figure was 10 upbm affinity estimate (log intensity, higher = more binding, comparable within an allelic series); with ATGTAATC, 10.5 upbm affinity estimate (log intensity, higher = more binding, comparable within an allelic series); with TACTACGA, 10.1 upbm affinity estimate (log intensity, higher = more binding, comparable within an allelic series).
Take AAATAAAC: the binding signal was 10.5 upbm affinity estimate (log intensity, higher = more binding, comparable within an allelic series).
On the same count and under the same terms, the result for ACATATCT reads 10 upbm affinity estimate (log intensity, higher = more binding, comparable within an allelic series); that for ACAAATTG, 10.4 upbm affinity estimate (log intensity, higher = more binding, comparable within an allelic series).
Take CATTATGA: the binding signal is 11 upbm affinity estimate (log intensity, higher = more binding, comparable within an allelic series).
Still for that read-out and setting: the result for AGTATCTA reads 10.2 upbm affinity estimate (log intensity, higher = more binding, comparable within an allelic series); that for ATAATGTG, 11.1 upbm affinity estimate (log intensity, higher = more binding, comparable within an allelic series); that for CTATTTTA, 10.5 upbm affinity estimate (log intensity, higher = more binding, comparable within an allelic series).
On the same count and under the same terms, with AATGTACA the figure was 10.3 upbm affinity estimate (log intensity, higher = more binding, comparable within an allelic series); with ATATACGA, 9.93 upbm affinity estimate (log intensity, higher = more binding, comparable within an allelic series).
Still for that read-out and setting: the result for ATCATAAT reads 11.2 upbm affinity estimate (log intensity, higher = more binding, comparable within an allelic series).
